Bioassay records deposited in PubChem by National Center for Advancing Translational Sciences (NCATS).
RXFP1 antag – antagonists of human relaxin receptor RXFP1. Q9HBX9. HEK293-RXFP1, relaxin-stimulated cAMP HTRF, 30 min; hits give low values. activity change, negative = inhibition, % at 57.5 µM. actives 0.59% (n = 350,000);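 active means activity change of -60% or lower, but not beyond a set lower limit; inconclusive means change between -60% and -40%, or beyond the set limit; inactive means change above -40%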
Target sequence (Q9HBX9 whole entry, looked up): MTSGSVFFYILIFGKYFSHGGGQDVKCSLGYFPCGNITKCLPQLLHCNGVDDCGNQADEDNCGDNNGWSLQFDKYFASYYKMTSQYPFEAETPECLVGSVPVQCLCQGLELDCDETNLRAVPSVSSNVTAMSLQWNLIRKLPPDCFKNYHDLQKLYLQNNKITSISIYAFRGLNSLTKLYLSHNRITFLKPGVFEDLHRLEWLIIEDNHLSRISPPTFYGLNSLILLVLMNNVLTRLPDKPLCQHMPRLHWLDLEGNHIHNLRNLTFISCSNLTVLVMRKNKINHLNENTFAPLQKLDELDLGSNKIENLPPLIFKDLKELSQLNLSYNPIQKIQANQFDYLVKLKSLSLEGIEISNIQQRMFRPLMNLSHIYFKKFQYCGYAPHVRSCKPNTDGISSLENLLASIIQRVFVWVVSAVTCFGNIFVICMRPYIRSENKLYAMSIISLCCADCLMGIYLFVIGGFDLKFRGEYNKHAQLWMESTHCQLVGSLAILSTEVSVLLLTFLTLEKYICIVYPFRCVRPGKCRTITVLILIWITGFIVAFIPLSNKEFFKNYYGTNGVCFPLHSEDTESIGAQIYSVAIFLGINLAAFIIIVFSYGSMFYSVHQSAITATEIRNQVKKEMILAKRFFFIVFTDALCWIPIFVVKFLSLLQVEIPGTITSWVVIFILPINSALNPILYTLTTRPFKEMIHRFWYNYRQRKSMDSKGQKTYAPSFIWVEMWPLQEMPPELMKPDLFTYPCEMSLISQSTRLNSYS
RXFP1 ag – activates the human relaxin receptor RXFP1; Q9HBX9; HEK293T-RXFP1 cAMP TR-FRET, 30 min; response scale: percent of porcine relaxin response, buffer zero; Potency, µM (series often up to 57.5 µM), usual class: activators; actives 0.3% (n = 370,000); AID 2676; active means well fitted activation curve with a large enough effect; inconclusive means small, poorly fitted or top-dose-only effect; further: nearly all actives have a fitted effect of over 60% in size
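HEK293T cells stably expressing RXFP1 were pretreated with the PDE4 inhibitor Ro 20174, exposed to compounds for 30 min at 37C, lysed, and cAMP was read by TR-FRET. Data normalized to buffer (basal) and 29 nM porcine relaxin (100%).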
gsp agonist – gsp mutant agonism. Potency, µM (doses to about 76.9 µM), actives largely listed as activators. gsp mutant cells, cAMP HTRF, 30 min. actives 0.13% (n = 340,000); active means well fitted activation curve with a large enough effect; inconclusive means small, poorly fitted or top-dose-only effect, or another doubt; inactive means no such curve, though single readings can be large or run the other way; cell line not stated here;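 further: phosphodiesterase inhibitor Ro 20-1724 added with compounds to block cAMP breakdown; nearly all actives have a fitted effect of over 60% in size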
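Cells stably selected in G418 were plated at 2000/well, grown 16-24 hr, then given compounds in DMSO with the PDE inhibitor […] (300 uM solution added) for 30 min at 37C; cAMP was read by HTRF.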
Giardia kill – kills Giardia lamblia; Giardia lamblia trophozoite viability; AID 540267; actives 0.15% (n = 340,000); activity change, % at 7.66 µM, hits read low; in the data active means activity change below about -80%; inconclusive means between about -30% and that limit;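 further: parasites exposed to compound for two days anaerobically before the ATP read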
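Anaerobic 48 hrs incubation at 37 deg C of 100 trophozoites/well with test compounds; ATPLite 1-Step luminescence, 15-30 min RT, reports cellular ATP as viability.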
gsp antag – gsp mutant antagonism | gsp-mutant cells, cAMP HTRF, 30 min | Potency, µM (series often up to 76.9 µM), actives largely listed as inhibitors | actives 0.4% (n = 340,000) | AID 624288; calls by dose curve; cell line not stated here;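 further: intracellular cAMP measured with PDE inhibitor Ro 20-1724 present during compound exposure; nearly all actives have a fitted effect of over 65% in size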
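HTRF cAMP measurement after 30 min RT detection following 30 min, 37C compound treatment alongside […] (added as 300 uM solution) in G418-selected cells seeded at 2000/well and grown 16–24 h.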
Coupling enz – inhibits coupling enzyme system, counter-screen for aldolase hits | activity change, negative = inhibition, % at 58.2 µM, hits read low | coupling enzyme system counterscreen, AmpLite Red fluorescence | actives 0.67% (n = 290,000); in the data active means activity change below about -30%
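Final compound at 57.5 uM, incubated 10 min at RT with coupling enzyme reagent (glyceraldehyde-3-phosphate), then 20 min with substrate and AmpLite Red detection. Fluorescence read at 525/598 nm; tests interference with the coupling assay, not aldolase inhibition.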
Hits are given with their value; 0 = inactive; ? = inconclusive; - = no result shown; [ ] = dose if it differs, or a comment. A selection: hits, their analogues and other compounds. The true share with any hit is near 1.6%.

SMILES	RXFP1 antag	RXFP1 ag	gsp agonist	Giardia kill	gsp antag	Coupling enz
CC1(C)S[C@@H]2[C@H](NC(=O)Cc3ccccc3)C(=O)N2[C@H]1C(=O)O (tested in a mixture with another compound)	0	-	-	-	-	-
O=C(Nc1noc2ccccc12)c1ccc(F)cc1	0	0	-	-	-	-
CC(=O)c1c(C)[nH]c(C(=O)COC(=O)CCSc2ccccc2)c1C	-64	0	0	0	0	0
Cc1cc(C(=O)O)c2c(=O)n(C)c(=O)n(C)c2n1	-	0	-	-	-	-
CCCOc1ccc(CCC(=O)N/N=C/c2ccc([N+](=O)[O-])o2)cc1	0	0	0	-88	0	0
Cc1ccc(-c2nnc3ccc(SCC(=O)Nc4cc(C)on4)nn23)cc1	0	0	0	0	0	0
O=[N+]([O-])c1cccn2cc(-c3ccc(Br)cc3)nc12	0	0	0[15.4 µM]	-98.9	0	0
COc1ccc(-c2nc3c(c4c2C[C@H](c2ccccc2)OC4)CN(C(=O)NCc2ccco2)CC3)c(C)c1	-	-	-	-	-	0
COC(=O)c1ccc(-c2nc3cc(Cl)c(N)cc3s2)cc1	0	0	?	?	0	-32
Cc1cnc(NC(=O)c2ccc3c(c2)OCCO3)s1	0	0	0	-91	0	-
CN1C(=O)/C(=C/c2ccc(O)c([N+](=O)[O-])c2)N(C)C1=S	0	0	?	-91.3	0	0
O=C(Nc1nc2cc(Cl)ccc2s1)C1CCCN(S(=O)(=O)c2cccc3cccnc23)C1 (stereo not given)	-	0	0	0	?	0
CC(C)(C)c1ccc(/C([O-])=C(/C(=S)NCc2ccco2)[n+]2ccccc2)cc1	-	25µM	-	-	-	-30
CC[C@H](C)[C@H](NC(=O)[C@H](C)NC(=O)[C@H](Cc1cnc[nH]1)NC(=O)[C@@H]1CCCN1C(=O)CNC(=O)[C@H](CC(C)C)NC(=O)[C@H](CC(C)C)NC(=O)[C@H](Cc1ccc(O)cc1)NC(=O)CNC(=O)[C@H](C)NC(=O)[C@H](CO)NC(=O)[C@H](CC(N)=O)NC(=O)[C@H](CC(C)C)NC(=O)[C@@H](NC(=O)[C@H](Cc1c[nH]c2ccccc12)NC(=O)CN)[C@@H](C)O)C(=O)O	-	-	-	-	-	0
Cn1c(=O)n(C)c2cc([N+](=O)[O-])c(N3CCN(S(=O)(=O)c4ccccc4)CC3)cc21	0	0	0	0	25µM	0
NC(=O)C1CCN(C(=S)c2ccc(-c3ccc(Br)cc3)o2)CC1	0	0	0[15.4 µM]	0	0	-32.8
CC1(C)Cc2ccccc2C2=C(C(=O)N3CCCCCC3)C(=O)C(=O)N21	0	0	0	0	0	-42
COC(=O)[C@@]1(C)C=C[C@@H](Cc2ccccc2)N1C	-	-	-	-	-	0
Cc1ccc(NC(=O)CC2Nc3cccc4cccc(c34)NC2=O)cc1 (stereo not given)	0	0	-	-	-	-
Nc1c(S(=O)(=O)c2cccs2)c2nc3ccccc3nc2n1Cc1ccccc1	0	0	0	0	0	0
O=C1C=CC2C3C(=O)N(c4ccccc4)C(=O)C3C1N2Cc1ccccc1 (stereo not given)	-108.4	-	0	0	0	-
CCn1cc(C(=O)NCC(=O)NCCCN2CCOCC2)c(=O)c2cc3c(cc21)OCO3	0	0	?	0	0	0
Cc1ccc(C2=C/C(=C/c3cccnc3)C(=O)O2)c(C)c1	0	0	0	0	0	-35.0
O=C(COCc1cc(-c2cccs2)on1)NCc1cccc(Cl)c1	0	0	-	-	-	-
COc1ccc(CC(CC(=O)O)C(=O)Nc2ccc(Cl)c(Cl)c2)cc1 (stereo not given)	0	0	0	0	17.8µM	0
SMILES	RXFP1 antag	RXFP1 ag	gsp agonist	Giardia kill	gsp antag	Coupling enz
CCc1ccc(/C=C2/Sc3ccccc3N(CC(=O)NCCCN3CCOCC3)C2=O)cc1	0	0	0	0	0	0
CC(C)(C)c1ccc(OCC(=O)N(Cc2ccco2)Cc2ccccc2F)cc1	-94.9	0	-	-	-	-
COc1ccc(OCCn2c(CCNC(=O)C3CCCCC3)nc3ccccc32)cc1	-	-	-	0	-	-
C=CCN1CCN(C(c2ccc(OC)c(OC)c2)c2nnnn2C(C)(C)C)CC1 (stereo not given)	-	0	0	0	0	-72
CCCC(c1nnnn1CCOC)N(Cc1cc2cc(C)c(C)cc2[nH]c1=O)CC1CCCO1 (stereo not given)	0	0	0	0	0	-41.4
Cc1ccc(C(=O)N2CCN(c3ccc(F)cc3)CC2)cc1S(=O)(=O)N1CCCCC1	0	0	0	0	0	-
CN(C)c1cc(N/N=C\c2ccccc2)nc(N(C)C)n1	0	0	0	0	0	-39
Cc1ccc(-c2nc3ccccn3c2Nc2ccccc2C)o1	-	-	-	0	-	-
CN(C)CCCN=c1cc(-c2ccccc2)oc2ccc(Cl)cc12	0	0	?	-86.4	0	0
O=C(CSCC(=O)Nc1nc(-c2ccc3c(c2)OCO3)cs1)Nc1nccs1	0	0	0	0	32µM	0
CCOC(=O)Cc1csc(N/N=C/c2cccc([N+](=O)[O-])c2)n1	0	0	0[15.4 µM]	0	0	0
Cc1cc2nc3c(=O)[nH]c(=O)[nH]c3nc2c([N+](=O)[O-])c1N	0	0	0[15.4 µM]	0	0	-30
Cc1cc(OC(C)C(=O)N(Cc2ccco2)Cc2ccco2)cc(C)c1Cl (stereo not given)	-88.4	0	-	-	-	-
O=C(C1CCC(CNS(=O)(=O)c2cccc3nsnc23)CC1)N1CC=C(c2ccccc2)CC1 (stereo not given)	-	0	0	0	35µM	0
COc1ccc2c(c1)C(=NNc1ccc(C(=O)O)cc1)c1cc(OC)ccc1-2	0	0	12.6µM	0	0	0
CCOc1ccc(CCNC(=O)CSc2nc3ccccc3nc2Cc2ccc(C)cc2)cc1OCC	0	14.1µM	-	-	-	-
CC(C)n1c(SCC(=O)N2CCCC2)nc2c1c(=O)n(C)c(=O)n2C	0	0	0	0	0	0
Cc1cc(C)n(-c2nc(SCCN(C)C)c3c4c(sc3n2)CCCC4)n1	-60.9	0	0	0	0	0
N#CC(C#N)=C1C=CC=CN1/C(=C\c1ccco1)C(=O)c1ccc(Br)cc1	?	0	0	0	0	0
CC(=O)Nc1ncc([N+](=O)[O-])s1	0	-	-	-	-	-
CC(=O)c1ccc(N2CCN(C(=O)CCCc3nc4ccccc4s3)CC2)cc1	0	0	0	0	32µM	0
COc1ccc(C(=O)NCC(=O)N=Nc2c(O)n(Cc3ccccc3)c3ccccc23)cc1OC	?	0	0[15.4 µM]	0	11µM	0
CC(C)(C)c1csc(NNC(=O)c2ccc(Cl)cc2)n1	-95	0	0	0	0	0
COc1ccc(-c2nc(-c3ccccn3)no2)cc1	0	0	?	-81	0	0
CCN(CC)c1cc(Cl)c2nonc2c1N	0	0	0[15.4 µM]	0	0	0
COc1cccc(C(=O)Nc2ccc3nc(SCC(=O)N4CCOCC4)sc3c2)c1	-96.0	0	-	-	-	-
CC(C)Cc1nn2c(=O)cc(COC(=O)c3ccc(NC(=O)C4CCCCC4)cc3)nc2s1	0	0	-	-	-	-
C/C(=N/NC(N)=S)c1cc2ccc(O)cc2oc1=O	0	0	0	0	0	0
COc1cccc(CNC(=O)c2cccs2)c1	0	0	0[15.4 µM]	0	0	0
